An excerpt weighted towards active compounds, which were near 7.9% of everything screened.
KB-3-1 cytotox – KB-3-1 parental cell cytotoxicity; Potency, µM (series often up to 46.1 µM), hits mostly cytotoxic; 1.4% of 400,000 active; AID 1347075; KB-3-1 viability, CellTiter-Glo ATP luminescence, 72 h; further: on the % scale 0 is the no-effect control and ±100 the full control effect; nearly all actives have a fitted effect of over 60% in size
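KB-3-1 parental drug-naive adenocarcinoma cells in DMEM/10% FBS, incubated 72 h at 37 C with pin-transferred compounds across a concentration series. Viability by CellTiter-Glo luminescence; concentration-response curves fitted after normalization.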
SW480 rereplic – induces DNA re-replication in SW480 colon adenocarcinoma cells. 1.8% of 340,000 active. Potency, µM (top dose mostly 46.1 µM), for the others: top-dose re-replication activation, hits mostly activators. SW480 DNA re-replication, Hoechst DNA content imaging, 48 h. AID 624297; further: % of control where 0% means no effect; nearly all actives have a fitted effect of over 55% in size
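First, 250 cells per well were seeded. Next, compound or vehicle (23 nL) was pinned in, plates sat 48 hr at 37 C. Finally Hoechst was added for 40 min before fluorescence scanning.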
KB-V1 MDR tox – KB-V1 MDR subline cytotoxicity. KB-V1 MDR cells viability, CellTiter-Glo, 72 h. Potency, µM (top dose mostly 46.1 µM), hits mostly cytotoxic. 3.4% of 400,000 active. AID 1347076; further: on the % scale 0 is the no-effect control and ±100 the full control effect; nearly all actives have a fitted effect of over 60% in size
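Cells of the MDR subline KB-V1 are plated, dosed with compound at multiple concentrations, and incubated 72 h at 37 degrees C; CellTiter-Glo is then added and luminescence read after 10 min.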
HT1080NT lethal – kills 2HG-producing HT-1080-NT fibrosarcoma cells; HT-1080-NT fibrosarcoma viability, CellTiter-Glo ATP luminescence, 48 h; Potency, µM (top dose mostly 46.1 µM), for inactives: at the top dose activity, negative = less viability, hits mostly cytotoxic; 1.6% of 360,000 active;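 further: NT is the 2HG producing partner of a matched IDH1 knockdown line; 0% = DMSO-treated cells and -100% = media-only wells without cells; nearly all actives have a fitted effect of over 55% in size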
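Luminescent CellTiter-Glo readout after 48 hours of compound exposure at 37 degrees C defined viability of HT-1080-NT cells. Activity was normalized to DMSO wells and cell-free media wells; concentration-response curves were fitted and assigned curve classes.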
MCF10A rerep – induces DNA re-replication in MCF 10a normal breast cells. AID 624296. MCF 10A DNA re-replication, Hoechst nuclear intensity, 48 h. Potency, µM (top dose mostly 46.1 µM), for inactives: top-dose activity, positive = re-replication, hits mostly activators. 2.9% of 350,000 active; further: % of control where 0% means no effect; nearly all actives have a fitted effect of over 50% in size
HT1080 IDH1KD tx – HT-1080 IDH1 knockdown cell toxicity (counter line); 2% of 360,000 active; AID 686971; HT-1080 IDH1 knockdown viability, ATP luminescence, 48 h; Potency, µM (series often up to 46.1 µM), inactives show at the top dose activity, negative = toxicity, most hits filed as cytotoxic;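 further: 0% = DMSO wells and -100% = cell-free medium wells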
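HT-1080-IDH1KD cells (IDH1 knocked down), 750/well in RPMI with 5% FBS, treated with compound 48 h at 37 degrees C. Viability by CellTiter-Glo luminescence, normalised to DMSO and no-cell wells; concentration-response curves classed.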
Active calls of the source: *; i = inactive; ? = inconclusive; · = not tested or not shown; [ ] = remark or other dose. The call rests on the fitted dose curve; in most records, active means well fitted curve in the direction sought with a large enough effect; inconclusive means small, poorly fitted or top-dose-only effect, or another doubt; inactive means no such curve, though single readings can be large; an effect the other way counts as inactive or inconclusive. Potency means the concentration at half of the fitted maximal effect.

SMILES | KB-3-1 cytotox | SW480 rereplic | KB-V1 MDR tox | HT1080NT lethal | MCF10A rerep | HT1080 IDH1KD tx
Cc1ccccc1Nc1nc(N)nc(CSc2nc3ccccc3s2)n1 | i | -4.1% | 16.4µM* | 6.9% | 23.3% | 6.1%
COc1ccc(NC(=O)c2cccc(S(=O)(=O)N3CCc4ccccc43)c2)cn1 | i | -1.8% | 13µM* | -14.2% | 13.6% | -15.3%
CCOC(=O)C1=C[C@@H](c2ccccc2)N(S(=O)(=O)c2ccc(C)cc2)[C@H]1c1ccc(OC)cc1 | i | · | i | 6.5% | · | 4.8%
O=C(Nc1ccc(Cl)cc1C(=O)NCCN1CCOCC1)c1ccc(Cl)cc1Cl | i | 0.0% | 4.61µM* | -10.3% | 0.6% | -5.8%
COc1ccc(/C=N/n2c(SC)nnc2-c2ccccc2)cc1C | ? | 7.31µM* | 18.4µM* | ? | 18.4µM* | ?
O=c1c2ccccc2sn1-c1ccccc1 | ? | 11.6µM* | i | ? | 9.2µM* | 16.4µM*
Nc1nc(Br)c2c(F)cccc2c1-c1ccc(Cl)cc1 | i | 20.6µM* | i | -16.6%[9.24 µM] | 7.31µM* | ?
Cc1[nH]c2ccccc2c1/C=C/C(=O)c1ccccc1 | ? | 18.4µM* | ? | -28.1% | 20.6µM* | ?
CC(=O)NC1=NC(=O)/C(=C/c2cn(C(C)=O)nc2-c2ccccc2)S1 | i | ? | ? | 10.6% | ? | -0.2%
COc1cccc(NC(=S)NNC(=O)c2c([N+](=O)[O-])c(C)nn2C)c1 | i | 6.6% | i | ? | 14.5% | 7.94µM*
CC(C)NC(=O)c1[nH]nc2c1CCc1ccccc1-2 | i | ? | i | 2.8% | 6.3% | -3.7%
COc1cc(OC)cc(C2=Cc3ccc(OC)cc3C(CC(C)=O)N2c2ccc(C#CC3(O)CCCCC3)cc2)c1 (stereo not given) | ? | · | i | -17.1% | · | -24.2%
C#C[C@]1(O)CC[C@@H]2[C@H]3CCC4=CC(=O)CC[C@H]4[C@H]3C(=C)C[C@@]21CC | · | -3.8% | · | · | 12.9% | ·
COc1ccc2oc(C(=O)OCC(=O)N3CCCCC3C)c(C)c2c1 (stereo not given) | i | -4.2% | 20.6µM* | 1.9% | 1.0% | -3.4%
CN(C)c1ccc(/C=C/c2ccnc3ccccc23)cc1 | 11.6µM* | · | ? | · | · | ·
CCCCCCCCC/C(=N\O)c1ccccn1 | ? | ? | i | -29.0% | 14.6µM* | ?
CCCCCc1ccc(-c2cn(Cc3ccc4c(c3)C(=O)c3ccccc3C4=O)nn2)cc1 | i | · | i | · | · | ·
Cc1ccc(-c2noc(CCC(=O)N(C)c3ccccc3C)n2)cc1 | ? | 3.9% | 13µM* | -3.9% | 2.7% | -2.7%
CCOc1ccc(OCC)c(NC(=O)C2CCCN(C(=O)c3ccc(Cl)cc3)C2)c1 (stereo not given) | i | -1.5% | 7.31µM* | 11.2% | 4.7% | 12.7%
COc1ccc(CCNC(=O)CCn2c(=O)c3ccccc3n(CC(=O)Nc3ccccc3F)c2=O)cc1OC | ? | · | i | · | · | ·
Cc1ccc(CNC(=O)C2(C)CCN2C(=O)Cc2ccc(C(C)(C)C)cc2)cc1 (stereo not given) | i | · | i | ? | · | ?
CCOC(=O)c1c(NC(=S)NCCc2ccccc2)sc2c1CC(C(C)C)OC2 (stereo not given) | i | -41.1% | 20.6µM* | 2.2% | 12.7% | 22.3%
Fc1ccccc1NC(=S)N1CCN(c2ccccn2)CC1 | i | 9.6% | 20.6µM* | 10.9% | ? | 11.7%
Cc1[nH]n2c(=O)cc(-c3ccc(Cl)cc3)nc2c1-c1ccccc1 | ? | · | i | · | · | ·
COc1ccc(NC(=O)C2c3ccccc3OCC(=O)N2CC(F)(F)F)cc1 (stereo not given) | i | · | i | -3.8% | · | 14.3%
NCCCn1c(C(=O)c2cc(Cl)c(N)c(Cl)c2)c2ccc([N+](=O)[O-])cc2[n+]1[O-] | ? | 1.03µM* | i | ? | 71.0% | -20.9%

Screens: PubChem, National Center for Advancing Translational Sciences (NCATS)
